Results: PubChem BioAssay AID489008 (National Center for Advancing Translational Sciences (NCATS), 2010)
Results filed as inconclusive are left out. Calls of active or inactive are those of the source. Calls come from the whole dose curve; as a rule, active = well fitted inhibition curve with a large enough effect; inconclusive = small, poorly fitted or top-dose-only effect; inactive = flat fitted curve, though single readings scatter.

Molecular target: Ferritin light chain (Equus caballus) (UniProt P02791)
Test: Confirmation Assay for Identification of Novel General Anesthetics; note: nearly all actives have a fitted effect of over 40% in size
Settings: apoferritin 1-aminoanthracene fluorescence displacement
From the text: Anesthetic development has remained a largely empirical process. There are growing concerns about the cognitive effects of known general anesthetics and acceleration of the onset of neurodegenerative disease. The compounds' toxicity and multiple specific binding targets in the mammalian brain [4] has made them less attractive as drug leads. In this assay, a GABAergic mimetic model system, apoferritin and a profluorescent 1-aminoanthracene ligand (1-AMA), was used to construct a competitive binding assay for identification of novel general anesthetics. The assay was validated for 1-AMA using other known anesthetics, such as isoflurane (CID:3763) and propofol (CID: 4943), [6]. This particular BioAssay is a confirmation of followup compounds from primary screen AID:485281.
[1] S.L. Bianchi, T. Tran, C. Liu, S. Lin, Y. Li, J.M. Keller, R.G. Eckenhoff, and M.F. Eckenhoff, Brain and behavior changes in 12-month-old Tg2576 and nontransgenic mice exposed to anesthetics. Neurobiol Aging 29 (2008) 1002-10.
[2] Z. Xie, Y. Dong, U. Maeda, R.D. Moir, W. Xia, D.J. Culley, G. Crosby, and R.E. Tanzi, The inhalation anesthetic isoflurane induces a vicious cycle of apoptosis and amyloid beta-protein accumulation. J Neurosci 27 (2007) 1247-54.
[3] P. Honegger, and J.M. Matthieu, Selective toxicity of the general anesthetic propofol for GABAergic neurons in rat brain cell cultures. J Neurosci Res 45 (1996) 631-6.
[4] M.F. Eckenhoff, K. Chan, and R.G. Eckenhoff, Multiple specific binding targets for inhaled anesthetics in the mammalian brain. J Pharmacol Exp Ther 300 (2002) 172-9.
[5] C.A. Butts, J. Xi, G. Brannigan, A.A. Saad, S.P. Venkatachalan, R.A. Pearce, M.L. Klein, R.G. Eckenhoff, and I.J. Dmochowski, Identification of a fluorescent general anesthetic, 1-aminoanthracene. Proc Natl Acad Sci U S A 106 (2009) 6501-6.
[6] W.A. Lea, J. Xi, A. Jadhav, L. Lu, C.P. Austin, A. Simeonov, and R.G. Eckenhoff, A high-throughput approach for identification of novel general anesthetics. PLoS One 4 (2009) e7150.
Source: NIH Chemical Genomics Center [NCGC]
Assay Submitter: Roderic Eckenhoff, University of Pennsylvania
Screening Center PI: Christopher P. Austin, NIH
Probe Development: NIH Chemical Genomics Center [NCGC]
Three uL of reagents (free 1-AMA (50% saturated solution of 1-aminoanthracene
in PBS) in columns 3, 4 as negative control and 1-AMA/apoferritin mixture (10 uM horse-spleen apoferritin in 50% saturated 1-aminoanthracene in PBS) in columns 1, 2, 5-48) was dispensed into 1536-well Greiner black assay plates. Compounds (23 nL) were transferred via Kalypsys pintool equipped with 1,536-pin array (10 nL slotted pins, V&P Scientific, San Diego, CA). Titration of the positive control, propofol, were delivered via pin transfer from separate control plates to the 2nd column of each assay plate. The starting concentration of the control, dissolved in DMSO, was at 160 mM, followed by two-fold dilution points in duplicate, for a total of 16 concentrations. The plates were incubated for 10 min at room temperature, and then read on an EnVision HTS multilabel reader (Perkin-Elmer, Waltham, MA) (end point read, 3 min/plate) using Fura2 BFP excitation filter (380 nm, bandwidth 10 nm) and fluorescein emission filter (535 nm, bandwidth 25 nm) set. A LANCE/DELFIA dichroic mirror with a cutoff wavelength at 400 nm was used to maximize signal accuracy and strength. Vehicle-only plates, with DMSO being pin-transferred to the entire column 5-48 compound area, were inserted uniformly at the beginning and the end of each library in order to monitor for and record any shifts in the background. Activity was computed as the normalized fluorescence response relative to free 1-AMA and 1-AMA/apoferritin complex values. Concentration-effect relationships were derived by using curve fitting algorithms developed in-house (http://ncgc.nih.gov/pub/openhts/). […]
Potency is the fitted concentration of half-maximal effect.

Sequence of Ferritin light chain (Equus caballus) (P02791 2-175 limits assumed): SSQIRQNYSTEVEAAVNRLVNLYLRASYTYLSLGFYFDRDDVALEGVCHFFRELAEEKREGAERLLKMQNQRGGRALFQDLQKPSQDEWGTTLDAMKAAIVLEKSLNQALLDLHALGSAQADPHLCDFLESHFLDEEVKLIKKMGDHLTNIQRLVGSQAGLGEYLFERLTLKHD

| SMILES | Potency |
| --- | --- |
| O=C(COC(=O)Cc1ccccc1)NC12CC3CC(CC(C3)C1)C2 | 14.1 µM (active) |
| Nc1ccc(Oc2cccc(Oc3ccc(N)cc3)c2)cc1 | 31.6 µM (active) |
| c1ccc(C2CC3CC4(CCCC4)N2O3)cc1 (configuration not stated) | 7.94 µM (active) |
| O=C(Cn1nc(-c2ccccc2)ccc1=O)N1CCC2(CC1)OCCO2 | 15.8 µM (active) |
| O=C1C(c2ccccc2)=C(N2CC2)c2ccccc21 | 35.5 µM (active) |
| CCN(CC)C(=O)Oc1ccc(Cl)c2ccccc12 | 31.6 µM (active) |
| CC(C(=O)c1cn(C)c2ccccc12)c1ccccc1 (configuration not stated) | 35.5 µM (active) |
